Gal4-VP16 FLuc: Gal4-VP16 reporter inhibition counter-screen; Drosophila S2 Gal4-VP16 UAS-luciferase, luminescence, 20 h; Potency, µM (highest dose often 53.6 µM), without a hit: at the highest dose activity, negative = inhibition, hits mostly inhibitors; 3.5% of 310,000 active;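 note: Gal4-VP16 expression switched on by copper sulfate through the metallothionein promoter; % is set by controls: 0 for no effect and ±100 for the full control effect; nearly all actives have a fitted effect of over 50% in size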
RORgamma inh: inhibitors of mouse ROR gamma transcriptional activity; Potency, µM (titrated, usually from 53.6 µM), for inactives: top-dose activity change, negative = inhibition, usual class: inhibitors; Drosophila S2 Gal4-RORgamma UAS-luciferase reporter, 20 h; AID 2551; 5.4% of 310,000 active; note: % is set by controls: 0 for no effect and ±100 for the full control effect; nearly all actives have a fitted effect of over 60% in size
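Stably transfected Drosophila Schneider cells are the test system, with ROR gamma fused to Gal4 and luciferase under UAS control; luminescence is read after 20 hr of 700 uM copper sulfate induction at ambient temperature.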
GLP-1R agonist: GLP-1 receptor (human) agonism. P43220. HEK293 GLP-1R CRE-luciferase, luminescence, 4-6 h; cells express a hypersensitive GLP-1R form. Potency, µM (highest dose often 45.6 µM), without a hit: top-dose activation, hits mostly activators. 0.007% of 380,000 active. AID 624172; note: % of control where 0% means no effect
GLP1R inv ag: GLP-1 receptor (human) inverse agonism; HEK293 GLP-1R CRE-luciferase, luminescence, 24 h; GLP-1R form is constitutively active; 1.6% of 410,000 active; AID 624417; Potency, µM (doses to about 38.3 µM), without a hit: at the highest dose activity change, negative = inhibition, most hits filed as inhibitors; note: % is set by controls: 0 for no effect and ±100 for the full control effect; nearly all actives have a fitted effect of over 55% in size
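Constitutively active GLP-1R drives a cAMP-responsive luciferase in stably transfected HEK293 cells; test compounds are added after overnight (12 h) attachment and left 24 hr, and signal loss in luminescence marks inhibition.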
GLP1R cytotox: cytotoxicity counter-screen for GLP-1 receptor inverse agonists | HEK293 cAMP-luciferase reporter cells, luminescence, 24 h | Potency, µM (doses to about 38.3 µM), for the others: at the top dose activity change, negative = inhibition, usual class: inhibitors | 0.13% of 410,000 active | AID 624418;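 note: loss of luciferase light is scored as toxicity; % is set by controls: 0 for no effect and ±100 for the full control effect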
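Quantitative HTS format, 1536 wells, 200 cells/uL seeded. Compounds: 23 nL, 24 h, 37 °C. Detection: luciferase reagent, luminescence at 12 min RT; decreased signal taken as cytotoxic.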
* hit, by the source's call; u = inconclusive; x = no result given; [ ] = dose if it differs, or a comment. Hits are enriched below; roughly 5.9% of the tested compounds scored in any of these assays. Calls come from the whole dose curve; as a rule, active = well fitted curve in the direction sought with a large enough effect; inconclusive = small, poorly fitted or top-dose-only effect, or another doubt; inactive = no such curve, though single readings can be large; an effect the other way counts as inactive or inconclusive. Potency is the fitted concentration of half-maximal effect.

SMILES | Gal4-VP16 FLuc | RORgamma inh | GLP-1R agonist | GLP1R inv ag | GLP1R cytotox
CCOC(=O)Cn1c(=O)oc2cc(S(=O)(=O)N3CCN(c4ccc(Cl)cc4)CC3)ccc21 | x | x | x | u | -0.4%
O=C(CCC(=O)N/N=C/c1ccccc1O)NCc1ccccc1 | -24.2% | 20µM* | 0.0% | -17.0% | -6.6%[1.53 µM]
CCc1ccc(NC(=O)C2CCN(c3nn4c(=O)cc(C)nc4s3)CC2)cc1 | x | x | x | -10.1% | 0.0%
CSc1nsc(N/N=C/c2ccccc2)c1C#N | -11.5% | 2.3% | 8.9% | 10.7% | -4.7%
COc1ccc(C2=N[C@H](c3ccccc3)CO2)cc1 | -5.9%[96.6 µM] | 15.8µM* | x | x | x
COc1ccc(C2C(=O)N(C3CCC(C)CC3)CC(=O)N2Cc2ccc(C)cc2)cc1OC (stereo not drawn) | x | x | x | 2.4% | -9.8%
NC(=O)c1ccc[n+]([C@@H]2OC(COP(=O)([O-])OP(=O)(O)OCC3OC(n4cnc5c(N)ncnc54)C(OP(=O)(O)O)C3O)C(O)C2O)c1 (stereo partly drawn) | 3.5% | 0.8% | x | x | x
COc1ccc(C(=O)CSc2nc(C)cc(=O)[nH]2)cc1 | x | -39.9%[0.365 µM] | -1.4% | 15.9% | 4.8%
Cc1nc2ccccc2n1CC(O)COc1ccc(Br)cc1 (stereo not drawn) | 14.1µM* | u | 5.2% | u | -11.0%
CCN(CC)CCN(C(=O)c1cc2ccccc2cc1OC)c1nc2ccc(F)cc2s1 | -1.2% | u | -6.1% | 5.01µM* | -25.8%
Cc1ccc(NS(=O)(=O)c2cccc(C(=O)NCC(c3ccc(F)cc3)N3CCOCC3)c2)cc1 (stereo not drawn) | x | x | 4.8% | 10µM* | -11.0%
O=C(NC(=S)Nc1ccc2c(c1)OCCO2)c1ccccc1F | u | 10µM* | -0.9% | -24.6% | u
O=C(NC[C@H]1CCCCN1)c1cc(OCC(F)(F)F)ccc1OCC(F)(F)F | 4.5% | -0.2% | x | x | x
Cc1cc(C)n(-c2nc(NC(C)(C)C)nc(NC(C)(C)C)n2)n1 | u | 2µM* | -0.9% | u | u
C=C(C)C(O)C(CC/C=C(\C)C(=O)OCC)OC (stereo not drawn) | -2.9%[10 µM] | 1.4%[10 µM] | x | x | x
CCOC(=O)N1CCN(C(=S)NC(=O)/C=C/c2ccc(C)cc2)CC1 | 5.62µM* | 5.01µM* | 1.3% | 9.2% | u
Cc1ccc(NC(=O)CN(C)C(=O)c2ccccc2Cc2ccccc2)cc1 | x | x | 7.4% | 10µM* | -8.7%
COc1ccc(/C=N/NC(=O)c2cccnc2)cc1CSc1nc2ccccc2s1 | 20µM* | u | -15.8% | 0.0% | u
COc1cc(/C=C2/C(=N)N3C=CSC3=NC2=O)ccc1OCCCOc1c(C)cccc1C | u | 11.2µM* | 5.9% | -29.9% | 1.8%
COc1ccc(OC)c(NC(=O)c2c(NC(=O)CNCc3ccco3)sc3c2CCC3)c1 | 2.24µM* | u | -7.7% | -1.2% | -9.7%

Screens as filed in PubChem.
